# According to article PMC11024108:
# Target: Stress-70 protein, mitochondrial (UniProt P38646)
# Experiment: cross-link between two proteins; cross-linking mass spectrometry
# V-type proton ATPase subunit D, P57746, sequence (P57746 whole entry): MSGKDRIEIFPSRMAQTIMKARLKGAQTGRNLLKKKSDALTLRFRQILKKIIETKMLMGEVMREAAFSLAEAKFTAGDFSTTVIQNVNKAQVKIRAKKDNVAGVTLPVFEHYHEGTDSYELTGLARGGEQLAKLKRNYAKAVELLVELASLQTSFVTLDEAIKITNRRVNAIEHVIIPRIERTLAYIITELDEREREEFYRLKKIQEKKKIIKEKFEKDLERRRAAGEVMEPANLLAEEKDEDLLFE
row,Substance,listed as a hit
1,"Mitochondrial import inner membrane translocase subunit TIM44, O43615",yes
2,"Electron transfer flavoprotein subunit beta, P38117",yes
3,"Pyrroline-5-carboxylate reductase 1, mitochondrial, P32322",yes

# Target: V-type proton ATPase 116 kDa subunit a 1 (UniProt Q9Z1G4)
# Experiment: as above
# V-type proton ATPase 116 kDa subunit a 1, sequence (Q9Z1G4 whole entry): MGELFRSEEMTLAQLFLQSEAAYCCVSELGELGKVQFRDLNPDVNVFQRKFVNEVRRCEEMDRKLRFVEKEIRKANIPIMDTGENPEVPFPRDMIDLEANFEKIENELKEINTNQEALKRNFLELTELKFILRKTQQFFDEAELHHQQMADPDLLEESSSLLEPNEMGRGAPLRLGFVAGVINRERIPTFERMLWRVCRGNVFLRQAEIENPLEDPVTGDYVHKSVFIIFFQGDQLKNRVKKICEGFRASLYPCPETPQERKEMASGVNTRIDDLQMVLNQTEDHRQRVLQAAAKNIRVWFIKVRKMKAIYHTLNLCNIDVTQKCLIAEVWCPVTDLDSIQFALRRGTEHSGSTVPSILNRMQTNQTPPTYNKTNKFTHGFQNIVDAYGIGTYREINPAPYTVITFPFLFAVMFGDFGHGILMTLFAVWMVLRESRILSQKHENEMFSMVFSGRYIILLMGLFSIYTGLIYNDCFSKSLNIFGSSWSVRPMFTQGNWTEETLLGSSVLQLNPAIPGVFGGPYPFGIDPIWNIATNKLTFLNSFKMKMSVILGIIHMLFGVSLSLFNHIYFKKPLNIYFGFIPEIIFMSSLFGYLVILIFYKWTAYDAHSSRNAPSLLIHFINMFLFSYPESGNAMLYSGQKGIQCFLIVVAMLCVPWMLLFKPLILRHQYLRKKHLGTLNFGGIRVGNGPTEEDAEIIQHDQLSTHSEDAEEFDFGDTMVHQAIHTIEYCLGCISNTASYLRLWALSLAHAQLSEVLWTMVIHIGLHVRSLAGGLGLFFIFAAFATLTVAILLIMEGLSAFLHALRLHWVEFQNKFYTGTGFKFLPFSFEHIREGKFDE
row,Substance,listed as a hit
1,"V-type proton ATPase subunit S1, Q9R1Q9",yes
2,"V-type proton ATPase subunit H, Q8BVE3",yes
3,"Vesicle-associated membrane protein 1, Q62442",yes

# Target: V-type proton ATPase subunit B, brain isoform (UniProt P62814)
# Sequence (P62814 whole entry, canonical isoform): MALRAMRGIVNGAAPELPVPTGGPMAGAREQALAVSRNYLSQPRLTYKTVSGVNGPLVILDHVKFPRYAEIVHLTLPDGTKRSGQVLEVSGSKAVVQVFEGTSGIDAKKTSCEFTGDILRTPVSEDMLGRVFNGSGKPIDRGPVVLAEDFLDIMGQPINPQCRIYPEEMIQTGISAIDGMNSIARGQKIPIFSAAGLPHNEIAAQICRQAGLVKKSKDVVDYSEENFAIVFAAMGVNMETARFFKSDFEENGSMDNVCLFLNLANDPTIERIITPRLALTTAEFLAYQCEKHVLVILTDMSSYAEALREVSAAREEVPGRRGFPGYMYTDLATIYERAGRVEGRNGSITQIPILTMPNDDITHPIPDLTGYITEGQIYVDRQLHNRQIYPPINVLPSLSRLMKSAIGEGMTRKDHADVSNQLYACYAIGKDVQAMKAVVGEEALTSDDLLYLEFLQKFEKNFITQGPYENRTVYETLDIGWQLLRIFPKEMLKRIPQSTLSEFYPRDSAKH
# Experiment: as above
row,Substance,listed as a hit
1,"V-type proton ATPase catalytic subunit A, P50516",yes
2,"V-type proton ATPase subunit E 1, P50518",yes
3,"V-type proton ATPase subunit D, P57746",yes
